NALP3 yeast inh = blocks the NALP3 inflammasome reconstituted in yeast | Yeast reconstituted NLRP3/ASC/caspase-1, beta-gal luminescence, 24 h | inhibition, % at 10 µM | 0.39% of 330,000 active | AID 2825;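 active = inhibition of 50% or more; inactive = inhibition below 50%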
tim23-1 inh = inhibits growth of tim23-1 mutant yeast; 1.3% of 330,000 active; AID 463212; inhibition, % at 20 µM; S. cerevisiae tim23-1 growth, BacTiter-Glo luminescence, 24 h;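 active = growth inhibition of the mutant yeast at or above 50%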;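 note: temperature-sensitive mutant grown at 25 °C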
TIM10 inh = growth inhibitors of TIM10 yeast strain; S. cerevisiae TIM10 strain growth, BacTiter-Glo luminescence, 24 h; inhibition, % at 10 µM; 1.4% of 330,000 active;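 active = inhibition of 40% or more at the single tested concentration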;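 note: wild-type TIM10 isogenic control strain grown at permissive 25 °C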
PfHsp90 yeast 2 = inhibits growth of yeast expressing Plasmodium falciparum Hsp90. S. cerevisiae expressing PfHsp90, BacTiter-Glo ATP, 48 h; yeast lacking PDR1 and PDR3 efflux regulators. inhibition, % at 9.4 µM. 0.32% of 310,000 active. AID 504621;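 active = every replicate shows inhibition above about 80%, whatever the replicate mean, limit read from the data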
tim10-1 inh = growth inhibitors of tim10-1 mutant yeast. S. cerevisiae tim10-1 ts strain growth, BacTiter-Glo, 24 h. inhibition, % at 20 µM. 2.2% of 330,000 active;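 active = inhibition of at least 40%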;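 note: mutant grown at 25 °C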
tim10-1 conf = tim10-1 yeast growth inhibition, confirmed; inhibition, % at 20 µM; shares compounds with tim10-1 inh; AID 463213; S. cerevisiae tim10-1 ts strain growth, BacTiter-Glo, 24 h; 56% of 7,400 active;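 active = inhibition of yeast growth at or above a set limit in either of two repeat tests at 20 µM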;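 note: tim10-1 mutant grown at permissive 25 °C to find synthetic lethal compounds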
TIM10 conf = TIM10 yeast growth inhibition, confirmed | shares compounds with TIM10 inh | S. cerevisiae tim10 strain growth, BacTiter-Glo luminescence, 24 h | inhibition, % at 10 µM | 63% of 4,600 active | AID 463215;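 active = inhibition of yeast growth at or above a set limit in either of two replicates at 10 µM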; note: this counterscreen used the strain with wild-type TIM10
tim23-1 confirm = confirmation of tim23-1 mutant yeast growth inhibitors; 83% of 4,400 active; shares compounds with tim23-1 inh; AID 463218; S. cerevisiae tim23-1 growth, BacTiter-Glo luminescence, 24 h; inhibition, % at 20 µM;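 active = inhibition above about 39% in either of two replicate wells at 20 µM, limit read from the data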;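 note: temperature-sensitive tim23-1 mutant grown at 25 °C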
Numbers stand for hits; – = inactive; · = no result given. In the library only some 3.7% were active in any assay of this set; here they are far more common.

SMILES | NALP3 yeast inh | tim23-1 inh | TIM10 inh | PfHsp90 yeast 2 | tim10-1 inh | tim10-1 conf | TIM10 conf | tim23-1 confirm
CC1CCCCC1NC(=O)/C(C#N)=C/c1ccc(F)c(F)c1 (stereo not drawn) | – | 54 | 59 | – | 48 | 59 | 70 | 46
COc1cccc(NC(=O)Nc2ccc(C(C)(C)C)cc2)c1 | – | 58.0 | 49.0 | – | 57.1 | 45.6 | 60.0 | 74.7
CC(C)CCN1CCC(CN2C(=O)C(=O)NC[C@@H]2Cc2ccccc2)CC1 | · | · | · | – | · | · | · | ·
CCOc1ccc(S(=O)(=O)N2CCOCC2)cc1NC(=O)c1ccc(N2CCCC2=O)cc1 | – | – | – | – | – | · | · | ·
CS(=O)(=O)N(Cc1ccccc1Cl)c1ccc(C(=O)N2CCCC2)cc1 | – | – | – | – | – | · | · | ·
Cc1cc(C(=O)NCc2ccccc2Br)no1 | – | – | – | · | – | · | · | ·
O=C(Nc1ccc2c(c1)OCCO2)NC12CC3CC(CC(C3)C1)C2 | – | 59 | 47 | – | 51 | 43 | – | 43
COc1ccc(/C=C\c2nc(=O)c3ccccc3o2)cc1 | – | 78.0 | 41.9 | – | 54.8 | 45.6 | 34.8 | 71.3
COc1ccccc1-n1ccnc1SCC(=O)NCC1CCCO1 (stereo not drawn) | – | – | – | – | – | · | · | ·
COC(=O)c1cc(-c2ccc(NC(C)=O)cc2)nc2ccccc12 | – | 53 | – | – | 50 | 38 | · | 57
Cc1cccc(NS(=O)(=O)c2ccc(-c3cnc(C4CC4)o3)cc2)c1C | – | 69 | – | – | 59 | 52 | · | 52
Cc1ccc(C)c2c1[nH]c1ccc([N+](=O)[O-])cc12 | – | 68 | – | – | 50 | 31 | · | 51
CCOC(=O)N1CCN(c2cc3[nH]c(=S)[nH]c3cc2F)CC1 | – | – | – | – | – | · | · | ·
N#C/C(=C\c1cc2c(cc1Br)OCO2)C(=O)NCC1CCCO1 (stereo not drawn) | – | 86.6 | 64.7 | – | 67.2 | 66.9 | 72.0 | 77.5
CCCC[C@@H]1CNCCN1CCc1cc(C(F)(F)F)cc(C(F)(F)F)c1 | – | – | – | – | – | · | · | ·
CCC(=O)Nc1nc2ccc3sc(C)nc3c2s1 | – | – | – | – | – | · | · | ·
Cc1ccc(/C(N)=N/OC(=O)c2cc(-c3ccccc3)nc3ccccc23)cc1 | – | 84 | 86 | – | 70 | 64 | 86 | 80
Cc1ccc(S(=O)(=O)/N=C2\C=C(NS(=O)(=O)c3ccccc3)C(=O)c3ccccc32)cc1 | · | · | · | – | · | · | · | ·
COc1ccc2c(c1)C=C(C(=O)OCc1cccnc1)CO2 | – | – | – | – | – | · | · | ·
O=C(COC(=O)c1cc(=O)c2ccccc2o1)NCc1ccccc1 | – | – | – | – | – | · | · | ·
CCOc1ccc(NS(=O)(=O)c2cccc(C(=O)NCC3(N(C)C)CCCCC3)c2)cc1 | – | – | – | · | – | · | · | ·
O=C(c1cccc(Br)c1)c1conc1C(=O)c1ccco1 | – | 54 | 43 | – | 48 | 44 | 38 | 59
CSCCC(NC(=O)c1ccccc1)C(=O)NCCc1ccccc1 (stereo not drawn) | – | – | – | – | – | · | · | ·
COc1ccc2c(c1)sc1nc(-c3ccccc3)cn12 | – | 60.1 | – | – | 40.1 | – | · | 67.1
O=c1oc(-c2ccccc2Cl)nc2ccsc12 | – | 70.1 | – | – | 43.6 | 34.9 | · | 59.7
SMILES | NALP3 yeast inh | tim23-1 inh | TIM10 inh | PfHsp90 yeast 2 | tim10-1 inh | tim10-1 conf | TIM10 conf | tim23-1 confirm
N#C/C(=C\c1ccccc1)C(=O)N1CCN(c2ccccc2F)CC1 | – | 66 | 47 | – | – | · | 44 | 48
CC1=CC(=NOC(=O)c2cccc([N+](=O)[O-])c2)C=C(C)C1=O | – | 57 | – | – | 45 | 36 | · | 64
N#Cc1c2ccc([N+](=O)[O-])cc2[n+]([O-])n1-c1ccccc1 | – | 75 | 66 | 91 | 61 | – | 66 | –
Cc1cccc2c1NC(=O)/C2=C\C(=O)c1cccs1 | – | 81 | 82 | – | 83 | 87 | 88 | 77
CCOC(=O)c1cnc(Nc2nc3ccccc3o2)nc1CN1CCN(C)CC1 | · | · | · | – | · | · | · | ·
COc1cc(C(C[N+](=O)[O-])c2c(C)cc3ccccn23)ccc1O (stereo not drawn) | – | – | – | – | – | · | · | ·
O=C(Nc1cc(Cl)cc(Cl)c1)c1cccc(OC(F)F)c1 | – | 85 | 68 | · | 79 | 79 | 66 | 72
CCN(CCn1cccn1)Cc1nc(Cc2cccc(F)c2)no1 | – | – | – | – | – | · | · | ·
COc1cccc2cc(C(=O)C3=C(O)C(=O)N(CCN(C)C)C3c3ccc(Cl)cc3)oc12 (stereo not drawn) | – | – | – | – | – | · | · | ·
COc1ccc(S(=O)(=O)Nc2cc(SCC(=O)O)c(O)c3ccccc23)cc1 | – | 58.4 | – | – | 44.1 | – | · | –
Cc1ccc(C)c(NC(=S)NNC(=O)c2csc3c2CCCC3)c1 | – | – | – | – | – | · | · | ·
Oc1cccc2ccc(Nc3ccccn3)nc12 | – | 52 | – | · | 67 | 64 | · | 79
CC(C)CCNCC(=O)NC(c1ccccc1)c1ccccc1 | – | – | – | – | – | · | · | ·
CC(C)(C)OC(=O)N/N=C\c1ccc([N+](=O)[O-])s1 | – | 78.0 | 58.1 | – | 75.5 | 49.5 | 70.7 | 63.9
Cc1cc(-c2nn3c(-c4ccccc4)nnc3s2)c2ccccc2n1 | – | – | – | – | – | · | · | ·
CNc1cc(CSC)nc(SCc2ccc(Cl)cc2Cl)n1 | – | – | 44 | – | 49 | 41 | 37 | ·
Cc1cc(C(=O)N/N=C/C=C/c2ccccc2[N+](=O)[O-])c(C)o1 | – | 55.5 | 56.1 | – | 44.6 | 43.8 | 40.5 | 57.2
O=C(C1CCN(C2CC(=O)N(c3ccc(Cl)cc3)C2=O)CC1)N1CCOCC1 (stereo not drawn) | – | – | – | – | – | · | · | ·
S=C(NCc1cccs1)Nc1cccc(Cl)c1 | – | – | 47.4 | · | 45.3 | 33.5 | 43.2 | ·
CCCCNC(=O)c1sc2ncnc(N3CCc4ccccc4C3)c2c1C | – | 55 | 43 | · | 48 | 35 | 36 | 51
COc1cccc(NC(=O)[C@@H](NC(=O)N2CCn3c2nc2ccccc23)C(C)C)c1 | – | – | – | – | – | · | · | ·
Nc1cccc(CCc2ccncc2)c1 | – | – | – | – | – | · | · | ·
CC1CCCCC1NC(=O)/C(C#N)=C/c1ccc2c(c1)OCCO2 (stereo not drawn) | – | 63 | 55 | · | 50 | 53 | – | 62
N=c1n(CCN2CCCCC2)c2ccccc2n1CC(=O)c1ccc(Cl)c(Cl)c1 | – | – | – | · | – | · | · | ·
